Data on 11 compounds can be found in PubChem BioAssay (NCI).

Compounds without any hit were thinned out: in the full panel of roughly 83,000, 20% have a hit.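 A percent growth of 40 corresponds to 60% growth inhibition; 0 means no net growth; -100 means all cells died. Active threshold: below 10.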 Values without a mark were called inactive. Active and inactive are the calls of the source.

The test system of this assay is MOLT-4 leukemia. The assay is described as follows: NCI-60 one-dose screen, 48 h (100 = growth as untreated, 0 = no growth, -100 = all killed). To be noted: 10 µM unless noted.
Regarding `Cc1ccc(NC(=O)c2ccc(CN3CCN(C)CC3)cc2)cc1Oc1ccc(-c2[nH]nc3ncnc(N)c23)cc1`, the growth is 71.7%.

As for `CCCn1cnc2c(c1=N)C(c1ccc(Cl)cc1)c1sc3c(C)cccc3c1O2` (stereo unspecified), the growth was 15.5%.

Take `C=C(C=O)[C@@H]1CC[C@]2(C)[C@H](CC=C3[C@H]4[C@@H](C)[C@H](C)CC[C@]4(C(=O)OC)CC[C@]32C)[C@@]1(C)CCC#N`: the growth was 1.4% (active).

As for `Cc1occc1-c1nc2s/c(=C/c3ccc(-c4cc(C(F)(F)F)ccc4Cl)o3)c(=O)n2n1`, the growth is 113%.

In the case of `C[C@H]1c2[nH]c3ccccc3c2C[C@H]2C(=O)N(CCCCCCC(=O)NO)CC(=O)N21`, the growth is 52.3%.

As to `COc1ccc(-c2cc(-c3ccc(Cl)cc3)c(C#N)c(=O)n2Cc2ccc(C(=O)O)cc2)cc1`, the growth is 53.1%.

With `O=C1[C@H]2Cc3c([nH]c4ccccc34)[C@@H](c3ccc(Cl)cc3)N2C(=O)CN1C1CCN(Cc2ccccc2)CC1`, the growth was 27.1%.

Take `COc1cc(-c2nn(C(C)(C)C)cc2-c2ccnc(NCCCNS(=O)(=O)c3ccc(C)cc3)n2)ccc1Cl`: the growth was 44.8%.

On to `CCCCNNC(=O)c1ccc(-c2cccc(F)c2F)cc1`, for which the growth is 27.7%.

For the compound `CC1(C)CC[C@]2(C(=O)N3CCOCC3)CC[C@]3(C)C(=CC[C@@H]4[C@@]5(C)C/C(=C/c6ccccn6)C(=O)C(C)(C)[C@@H]5CC[C@]43C)[C@@H]2C1`, the growth was 25%.

For `O=S(=O)(NCCNc1nccc(-n2cnc3ccccc32)n1)c1ccc(Br)cc1`, the growth was 95.9%.
